# Bioassay records from PubChem.
# In the library only some 1.4% were active in any assay of this set; here they are far more common.
# PKM2 act: increases activity of human pyruvate kinase M2. 260,000 tested, 0.34% active. P14618. AID 1631. purified PKM2, Kinase-Glo ATP luminescence, activation; response scale: 0% is enzyme alone, no compound. Potency, µM (titrated, usually from 57.5 µM), inactives show top-dose activation, actives largely listed as activators; also: potency is read from the fitted curve at half-maximal effect; % is scaled to controls: 0 for no effect and ±100 for the full control effect; nearly all actives have a fitted effect of over 55% in size
#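 Kinase-Glo luminescence reports ATP generated from ADP (0.1 mM) and PEP (0.5 mM) by purified hPK-M2 after 1 h at room temperature, pH 7.2 imidazole buffer; intermediate enzyme activity allows detecting inhibitors and activators.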
# TrxR1 inh: blocks rat thioredoxin reductase 1; O89049; recombinant rTrxR1, NADPH fluorescence consumption, selenite substrate; Potency, µM (titrated, usually from 114 µM), inactives show at the highest dose activity change, negative = inhibition, most hits filed as inhibitors; 390,000 tested, 1% active; also: potency is read from the fitted curve at half-maximal effect; % is scaled to controls: 0 for no effect and ±100 for the full control effect; nearly all actives have a fitted effect of over 65% in size
#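 Rat TrxR1 (90 nM in the dispensed reagent) was pre-reduced with 400 uM NADPH for 5 min at room temperature, then incubated with compound for 15 min. After 400 uM selenite was added, NADPH fluorescence (Ex 340/Em 450 nm) was followed for 8 min.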
# mIDH1 inhibitor: blocks human mutant IDH1 R132H enzyme; 390,000 tested, 0.093% active; IDH1-R132H enzyme, NADPH consumption, diaphorase/resazurin fluorescence; Potency, µM (titrated, usually from 76.6 µM), for inactives: at the highest dose activity change, negative = inhibition, most hits filed as inhibitors; AID 602179; also: potency is read from the fitted curve at half-maximal effect; % is scaled to controls: 0 for no effect and ±100 for the full control effect; nearly all actives have a fitted effect of over 65% in size
#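 IDH1-R132H (0.5 ug/mL dispensed) in pH 7.5 Tris buffer was preincubated 30 min with compound, then given a substrate mix of 0.016 mM NADPH and 2 mM alpha-KG for 80 min at room temperature; remaining NADPH was read by diaphorase/resazurin fluorescence.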
# TrxR1 substrate: is turned over as a substrate by rat TrxR1 | Potency, µM (doses to about 114 µM), for inactives: top-dose activity change, negative = substrate turnover | purified TrxR1 substrate turnover, NADPH consumption readout | 390,000 tested, 0.01% active | O89049; also: potency is read from the fitted curve at half-maximal effect; % is scaled to controls: 0 for no effect and ±100 for the full control effect; nearly all actives have a fitted effect of over 50% in size
#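 Rat TrxR1, dispensed at 90 nM, was prereduced with 400 uM NADPH (final) for 5 min at ~22 deg C, then incubated with compound 15 min before 400 uM selenite. A first-read NADPH fluorescence drop versus no-compound background flagged substrates.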
# GLS inh: glutaminase GLS (human) inhibition; O94925; GLS enzymatic activity, qHTS titration; Potency, µM (doses to about 45.5 µM), without a hit: top-dose activity change, negative = inhibition, hits mostly inhibitors; 410,000 tested, 0.21% active; AID 624170; also: potency is read from the fitted curve at half-maximal effect; % is scaled to controls: 0 for no effect and ±100 for the full control effect
# Target sequence (O94925 whole entry, looked up): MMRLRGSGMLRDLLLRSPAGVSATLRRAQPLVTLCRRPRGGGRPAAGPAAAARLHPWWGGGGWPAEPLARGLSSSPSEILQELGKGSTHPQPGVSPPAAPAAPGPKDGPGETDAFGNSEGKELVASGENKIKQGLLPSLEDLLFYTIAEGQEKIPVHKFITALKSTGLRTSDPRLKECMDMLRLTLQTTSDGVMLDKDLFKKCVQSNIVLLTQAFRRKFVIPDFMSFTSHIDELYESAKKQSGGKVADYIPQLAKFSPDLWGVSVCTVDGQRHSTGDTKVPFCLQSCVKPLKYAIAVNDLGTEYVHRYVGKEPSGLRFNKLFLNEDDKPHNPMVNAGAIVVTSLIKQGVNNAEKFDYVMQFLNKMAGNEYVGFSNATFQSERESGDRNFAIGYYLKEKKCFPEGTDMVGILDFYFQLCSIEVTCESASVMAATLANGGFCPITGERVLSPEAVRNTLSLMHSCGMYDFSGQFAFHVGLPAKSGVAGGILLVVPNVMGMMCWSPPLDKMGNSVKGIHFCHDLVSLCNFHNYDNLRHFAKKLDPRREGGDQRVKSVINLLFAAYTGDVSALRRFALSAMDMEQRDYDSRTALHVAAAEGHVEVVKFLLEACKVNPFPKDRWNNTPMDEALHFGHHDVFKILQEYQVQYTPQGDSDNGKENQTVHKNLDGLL
#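 hKGA in 45 mM KH2PO4 pH 8.2, 0.02% Tween-20 with pin-transferred compounds; 1 mM L-glutamine (stock) plus glutamate oxidase/HRP/Amplex Red coupling added. Fluorescence read initially and after 30 min at RT.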
# LDHA block: blocks human lactate dehydrogenase A; 480,000 tested, 0.15% active; P00338; activity change, % (values are at about 110 or 230 µM); purified LDHA, NADH/diaphorase-resazurin fluorescence; hits give low values; in the data active = activity change below about -30%; inconclusive = mostly about -25% to -30%;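 also: plate controls were DMSO wells for no effect and wells without enzyme for full effect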
#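 Remaining NADH was detected by diaphorase (0.133 mg/mL) converting 37 µM resazurin to fluorescent resorufin, read at 0 and 20 minutes. The preceding 5-minute room-temperature reaction used 2 nM LDHA, 0.2 mM sodium pyruvate and 0.06 mM NADH at pH 7.4.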
# Resorufin autofl: counter-screen for mutant IDH1 inhibitors: fluorescence interference; shares compounds with mIDH1 inhibitor; Resorufin detection reagent fluorescence interference, cell-free; inhibition of signal, % at 51.2 µM; 750 tested, under 10 active;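 also: 0% = wells with normal resorufin and full inhibition = wells lacking resorufin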
# WT IDH1 inh: selectivity of mutant IDH1 inhibitors: human wild-type IDH1; 750 tested, 9% active; WT IDH1 enzyme, NADPH diaphorase/resazurin fluorescence; Potency, µM (highest dose often 115 µM), without a hit: at the top dose activity change, negative = inhibition, actives largely listed as inhibitors; shares compounds with mIDH1 inhibitor;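 also: potency is read from the fitted curve at half-maximal effect; 0% = full WT IDH1 enzyme control and full inhibition = no enzyme wells; nearly all actives have a fitted effect of over 55% in size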
# mIDH1 confirm: inhibits human mutant IDH1 enzyme in cherrypick confirmation; shares compounds with mIDH1 inhibitor; IDH1 R132H enzyme, NADPH diaphorase/resazurin fluorescence; Potency, µM (titrated, usually from 76.6 µM), inactives show at the top dose activity change, negative = inhibition, actives largely listed as inhibitors; 750 tested, 83% active; AID 624002; also: potency is read from the fitted curve at half-maximal effect; nearly all actives have a fitted effect of over 50% in size
# Active calls of the source: *; ? = inconclusive; · = not tested or not shown; [ ] = remark or other dose. Unless noted, calls follow the shape of the dose curve; as a rule, active = well fitted curve in the direction sought with a large enough effect; inconclusive = small, poorly fitted or top-dose-only effect, or another doubt; inactive = no such curve, though single readings can be large; an effect the other way counts as inactive or inconclusive.
SMILES,PKM2 act,TrxR1 inh,mIDH1 inhibitor,TrxR1 substrate,GLS inh,LDHA block,Resorufin autofl,WT IDH1 inh,mIDH1 confirm
CCCS(=O)(=O)c1c(S(=O)(=O)CCC)c2c(N)cccn2c1C(=O)c1ccccc1,12.1%,-36.0%,-2.6%,-12.8%,8.0%,8.7,·,·,·
CC1CCc2c(sc3nc(C(C)(C)C)nc(N4CCN(C(=O)CCl)CC4)c23)C1 (stereo not given),0.8%,?,41.4µM*,-6.0%,5.6%,-3.1,-4.2,44.7µM*,3.16µM*
CCOC(=O)c1ccc(NC(=O)CSc2ncnc3c(-c4ccccc4)c[nH]c23)cc1,·,·,·,·,·,2.4,·,·,·
Cc1ccc(-c2cc(C(F)F)n3ncc(C(=O)N4CCCCC4c4cccnc4)c3n2)cc1 (stereo not given),1.1%,23.1%,?,92.3%,-19.3%,-1.1,-5.3,5.8%,35.5µM*
C[C@H]1CN([C@@H](C)CO)C(=O)CCCn2nncc2CO[C@H]1CN(C)S(=O)(=O)c1ccc(Oc2ccccc2)cc1,·,·,?,·,-8.4%,-1.5,1.8,1.7%,?
NNC(=O)CSc1c(-c2ccccc2)c2cc(Cl)ccc2[nH]c1=O,·,-2.7%,?,-4.7%,25.1%,-4.3,-14.2,-18.7%,-24.9%
CC1=NOC(=O)/C1=C\c1ccc(-c2ccc(Br)cc2)o1,18.8%,-32.7%,20.7µM*,-4.9%[57.1 µM],0.5%,-2.8,1.4,?,22.4µM*
COc1cc([C@@H]2c3cc4c(cc3[C@@H](O)[C@H]3COC(=O)[C@H]23)OCO4)cc(OC)c1O[Si](C)(C)C(C)(C)C,-2.2%,1.7%[57.1 µM],28.2µM*,-3.6%[57.1 µM],-0.2%,5.2,-0.3,?,?
COc1ccccc1N1C(=O)CC(Sc2nccc(C)n2)C1=O (stereo not given),-5.4%,-16.5%,6.5%,-1.3%,-5.4%,0.2,·,·,·
CN(C(=O)CSc1nc(-c2ccc(C(C)(C)C)cc2)c(C#N)c(=O)[nH]1)C1CCCCC1,-2.2%,-6.9%,?,-3.2%,-4.3%,-1.6,0.1,?,44.7µM*
O=C(CCC(=O)N1CCN(c2ccccn2)CC1)c1cccs1,·,12.0%,6.1%,7.0%,10.5%,-6.5,·,·,·
Cc1cccc(N(C(=O)c2snc(C(N)=O)c2N)C(C(=O)NC2CCCC2)c2ccc(C)o2)c1 (stereo not given),8.7%,-0.3%,?,14.4%,-13.6%,-1.2,0.9,7.5%,25.1µM*
COc1ccc(C(C(=O)NC2CCCCC2)N(C(=O)c2snc(C(N)=O)c2N)c2ccc(OC)cc2OC)cc1 (stereo not given),1.2%,34.9%,-26.6%,26.0%,-7.5%,-4.2,·,·,·
NSc1nc(N)c2nc(-c3ccccc3)c(-c3ccccc3)nc2n1,-1.7%,20.8%[57.1 µM],?,14.4%,-9.7%,-6.2,1.5,0.8%,22.4µM*
COc1cccc(Nc2nc(-c3ccc(CNC(C)=O)s3)cs2)c1,·,·,·,·,·,3.1,·,·,·
CCC(CC)CN(CC(=O)NC(N)=O)CC(=O)OC,·,·,·,·,·,7.7,·,·,·
C[C@@H]1CC=C[C@@H]2[C@H]1C(=O)N(Cc1ccccc1)[C@H]2c1cccc(Br)c1,·,10.8%,-3.3%,-1.6%,13.5%,-2.6,·,·,·
COc1cc(C2c3c(-c4ccccc4)n[nH]c3C(=O)N2c2ccccc2)ccc1O (stereo not given),0.9%,?,-15.3%,-3.1%,10.4%,-3.7,·,·,·
COc1cc2c(O)c3c(c(-c4ccc5c(c4)OCO5)c2cc1OC)C(=O)OC3,-1.4%,28.0%,?,21.9%,9.0%,13.4,-2.5,?,25.1µM*
COc1ccc(-c2nsc3c2NC(=O)CC3c2ccc(OC)cc2)cc1 (stereo not given),·,·,·,·,·,-0.5,·,·,·
C/C=C\C=C/C(=O)Nc1cccc(C2=NOC3(C2)C[C@@H](C(N)=O)N(C(=O)c2ccc(Cl)cc2)C3)c1 (stereo not given in full),?,?,-11.5%,8.1%[57.1 µM],-4.4%,2.9,·,·,·
C=CCSC1=C(C#N)C(c2ccccc2OCC)C(C#N)C(=O)N1 (stereo not given),0.8%,-4.3%,?,8.3%,37.3%,-12.0,1.8,56.4%,44.7µM*
Cc1ccc(-n2c(=O)c3c(C)c(C(=O)N(C)C)sc3n(Cc3ccccc3C)c2=O)cc1C,·,13.3%[57.1 µM],?,-0.5%[57.1 µM],2.2%,1.0,-4.7,2.0%,22.4µM*
Cc1sc(NC(=O)c2ccco2)c(C(c2cccnc2)N2CCN(CCO)CC2)c1C (stereo not given),4.4%,-7.9%,4.9%,-3.7%,8.9%,-7.6,·,·,·
Cc1ccc(NC2c3ncccc3C(=O)N2Cc2cccs2)cc1 (stereo not given),-1.1%,15.1%[57.1 µM],52.1µM*,6.4%[57.1 µM],?,-1.7,-2.9,1.8%,-21.0%
SMILES,PKM2 act,TrxR1 inh,mIDH1 inhibitor,TrxR1 substrate,GLS inh,LDHA block,Resorufin autofl,WT IDH1 inh,mIDH1 confirm
O=C(O)c1ccccc1OCc1cn2ccccc2n1,·,·,·,·,·,0.3,·,·,·
COc1cc(/C=C/C(=O)c2ccc(CC(C)C)cc2)cc(OC)c1O,·,·,·,·,·,51.3,·,·,·
O=C(NCCc1ccc(F)cc1)c1cc(=O)[nH]c2ccccc12,·,·,·,·,·,-1.3,·,·,·
Clc1ccccc1-c1nnc2sc(-c3ccc4c(c3)OCO4)nn12,11.3%,2.5%,-4.9%,9.4%,7.7%,-5.2,·,·,·
Cc1ccc(CN2CCSc3ccc(C(=O)N4CCN(c5ncccn5)CC4)cc32)cc1,3.1%,10.1%,?,21.0%,2.8%,-7.1,6.2,3.5%,15.8µM*
Cc1c(C#N)c(N)nc2c3c(sc12)NC(=O)CC3c1ccccc1Cl (stereo not given),·,·,·,·,·,-3.0,·,·,·
Cc1cc(-n2c(=S)sc3c(=O)n(-c4ccc(F)cc4)c(SCC(=O)O)nc32)ccc1Cl,·,-3.1%,26.1µM*,-6.7%,21.7%,-14.3,-20.3,?,7.94µM*
COc1ccc(C2CC(c3ccccc3)=NN2C(=O)CSc2nnc(-c3ccccc3)o2)cc1 (stereo not given),·,·,·,·,·,5.1,·,·,·
